Most compounds without a hit are left out; they make up all but 12% or so of the library.
HP1b binding inh: inhibitors of HP1-beta chromodomain binding to methylated histone tails; Potency, µM (titrated, usually from 114 µM), for the others: at the top dose activity change, negative = inhibition, hits mostly inhibitors; AlphaScreen HP1-beta / biotin-H3K9me3 peptide binding; AID 540317; actives 0.56% (n = 390,000); note: nearly all actives have a fitted effect of over 70% in size
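HP1-beta protein (50 nM final) preincubated 30 min at room temperature with biotinylated H3(1-18)K9me3 peptide (50 nM) in PBS pH 7.4, 0.01% Tween-20, then compound added for 30 min. AlphaScreen streptavidin donor/nickel chelate acceptor beads (10 ug/mL final), 30 min dark, luminescence read.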
G9a inh: blocks human histone lysine methyltransferase G9a; Q96KQ7; actives 8.8% (n = 350,000); AID 504332; G9a H3K9 monomethylation, AlphaScreen, 2 h; Potency, µM (highest dose often 102 µM), for inactives: at the top dose activity, negative = inhibition, usual class: inhibitors; note: % is set by controls: 0 for no effect and ±100 for the full control effect; nearly all actives have a fitted effect of over 75% in size
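G9a (20 nM) preincubated 15 min RT with compounds, then 500 nM biotinylated H3K9 peptide and 20 uM SAM added; 2 h RT reaction. Monomethyl-H3K9 product detected by AlphaScreen with anti-H3K9me1 antibody, streptavidin donor and anti-rabbit IgG acceptor beads.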
PLK1 PBD block: blocks phosphopeptide binding to human PLK1 polo-box domain. P53350. Plk1 PBD binding of FITC phosphopeptide, fluorescence polarization. Potency, µM, inactives show max response, negative = inhibition, actives largely listed as inhibitors. actives 2.8% (n = 360,000); note: series mostly up to about 57 µM; % is set by controls: 0 for no effect and ±100 for the full control effect; nearly all actives have a fitted effect of over 65% in size
JMJD2A Tudor inh: inhibitors of human JMJD2A Tudor domain. O75164. actives 4.4% (n = 390,000). AlphaScreen JMJD2A-Tudor / H3K4me3 peptide binding. Potency, µM (series often up to 114 µM), inactives show top-dose activity change, negative = inhibition, hits mostly inhibitors; note: % is set by controls: 0 for no effect and ±100 for the full control effect; nearly all actives have a fitted effect of over 50% in size
Sfp inh: blocks B. subtilis Sfp PPTase activity. AID 1490. actives 3.5% (n = 310,000). Biochemical Sfp PPTase activity, qHTS. Potency, µM, for inactives: largest response in the series, negative = inhibition, hits mostly inhibitors;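 note: the enzyme is Sfp with the accession as filed and its product quenches rhodamine fluorescence; 0% = enzyme reaction without inhibitor and -100% = no enzyme wells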
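With Hepes-Na pH 7.6 buffer containing 10 mM MgCl2, Sfp (15 nM) modified BHQ-2-YbbR (12.5 uM) using rhodamine-CoA (5 uM). Two reads 30 minutes apart at 525/598 nm yielded each well's rate.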
BAZ2B inh: BAZ2B (human) inhibition. Q9UIF8. AlphaScreen BAZ2B-H3K14Ac peptide displacement. Potency, µM (titrated, usually from 114 µM), for inactives: top-dose activity change, negative = inhibition, most hits filed as inhibitors. actives 4.4% (n = 360,000); note: % is set by controls: 0 for no effect and ±100 for the full control effect; nearly all actives have a fitted effect of over 60% in size
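Inhibition is scored as reduced AlphaScreen emission. The BAZ2B/b-H3(5-23)K14Ac complex (50 nM each) in PBS pH 7.4, 0.01% Tween-20 meets compound (up to 110 uM) for 30 min at RT before bead addition.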
The depositor's hits bear a star; ? = inconclusive; nt = no result shown; ! = not active in a repeat; [ ] = another dose, or the depositor's remark. Calls come from the whole dose curve; as a rule, active = well fitted curve in the direction sought with a large enough effect; inconclusive = small, poorly fitted or top-dose-only effect, or another doubt; inactive = no such curve, though single readings can be large; an effect the other way counts as inactive or inconclusive. Potency is the fitted concentration of half-maximal effect.

SMILES	HP1b binding inh	G9a inh	PLK1 PBD block	JMJD2A Tudor inh	Sfp inh	BAZ2B inh
COc1ccc2c3c(c(=O)oc2c1)C1O[C@](c2ccsc2)(Cc2ccccc21)O3	nt	nt	nt	nt	-5%	?
COc1ccc(N2CC(C(=O)N[C@@H](C)C(=O)N[C@H](CO)c3ccccc3)CC2=O)cc1 (some centres not stated)	32%	5.6µM*	-5%	-5%	6%	-25%
COc1ccc(N2C(=O)CC(Sc3nc4ccccc4s3)C2=O)cc1OC (configuration not stated)	30%	32µM*	-23%	-14%	-23%	-18%
Oc1ccc(/C=N/N2CCCCC2)cc1O	?	-10%[2.33 µM]	?	?	50µM*	?
C/C(=N\Nc1cccc(C(=O)O)c1)c1cc2ccccc2o1	-10%	50µM*	-13%	?	0%	?
CNC(=O)C1CCC(Cn2c(=O)c3sccc3n(CC(=O)Nc3ccc(C)c(C)c3)c2=O)CC1 (configuration not stated)	28%	21%[59 µM]	nt	-12%	nt	-5%
O=C(c1ccc(F)cc1Cl)N(Cc1ccco1)C1CCS(=O)(=O)C1 (configuration not stated)	45%	15%[2.33 µM]	-1%	-12%	nt	-2%
O=C(c1ccccc1F)N1CCN(c2cnn(-c3cccc(Cl)c3)c(=O)c2Cl)CC1	-9%	0%	27µM*	-10%[11.4 µM]	11%	7%
O=C(O)C=Cc1c[nH]c2nccnc12	nt	nt	9%	nt	nt	nt
CCN1CCN(c2ccc(S(=O)(=O)N3CCCCC3)cc2NC(=O)COc2cc(C)ccc2Cl)CC1	-27%	10µM*	1%	?	nt	79µM*
O=C(NCc1n[nH]c(=S)n1-c1ccc(Br)cc1)c1ccc(S(=O)(=O)N2CCOCC2)cc1	28%	3.2µM*	-3%	?	0%	-5%
COCC(=O)N1CCC(Oc2ccc(C(=O)NCCCC3CCCC3)cc2)CC1	19%	24%	2%	-3%	10%	-3%
O=[N+]([O-])c1ccc2nc(-c3ccncc3)[nH]c2c1	51%	?	-1%	-6%	6%	-1%
CN(C)c1ccc(C(=O)/C=C/c2ccco2)cc1	-50%	13µM*	-15%	-30%	50µM*	50µM*
CCN(c1ccccc1)S(=O)(=O)c1ccc(OC)c(NC(=O)COc2ccc(C(C)=O)cc2)c1	16%	56µM*	5%	-10%	nt	6%
Cc1cccc(N(CC(=O)Nc2ccc(F)cc2)S(C)(=O)=O)c1	20%	4%	-8%	-13%	9%	3%
N#C/C(=C/c1ccc(N2CCOCC2)o1)C(=O)Nc1ccccc1	17%	-2%	79%	-21%	?	-26%
O=C1/C(=C/c2cccs2)CCC/C1=C\c1cccs1	?	14%	0%	?	-8%	5.6µM*
O=C(CSc1oc(-c2ccco2)nc1S(=O)(=O)c1ccc(Br)cc1)c1ccc(Cl)cc1	12%	?	nt	-30%	nt	-24%
COc1cc(C(=O)Nc2ccc3[nH]c(=O)sc3c2)cc(OC)c1OC	27%	-27%[59 µM]	nt	-3%	nt	-1%
CC1(C)Cc2c(sc(NC(=O)C(=O)N3CCCC3)c2C#N)CO1	4%	28µM*	?	?	?	-33%
C=CCN(CC=C)S(=O)(=O)c1ccc(F)cc1	27%	19%[59 µM]	-2%	13%	11%	?
CCOC(=O)Cc1csc(NC(=O)c2ccc3ccccc3n2)n1	39%	?	-5%	-11%	-17%	3%
Nc1ccc(Oc2ccc3nc(-c4ccccc4)c(-c4ccccc4)nc3c2)cc1	-11%	nt	-9%	?	1%	?
CNC(=S)N(Cc1ccco1)Cc1cc2cc(OC)ccc2[nH]c1=O	-3%	nt	-8%	-22%	1%	-8%
SMILES	HP1b binding inh	G9a inh	PLK1 PBD block	JMJD2A Tudor inh	Sfp inh	BAZ2B inh
S=C(NCCCN1CCOCC1)Nc1ccc(Nc2ccccc2)cc1	-11%	45µM*	?	-25%	-25%	?
O=c1cc(-c2ccccc2)nc(SCc2nc(-c3ccc(C(F)(F)F)cc3)no2)[nH]1	31%	-7%[59 µM]	nt	8%	nt	1%
CN1C(=O)Cc2cc(S(=O)(=O)CCC(=O)N3CCN(c4cccc(Cl)c4)CC3)ccc21	-10%	-3%[59 µM]	nt	-23%	nt	-2%
Nc1ncnc2c1ncn2[C@@H]1O[C@H](C(=O)N2CCN(Cc3ccccn3)CC2)[C@@H](O)[C@H]1O	nt	nt	-2%	nt	nt	nt
O=[N+]([O-])c1cccc(-c2nc(-c3ccncc3)no2)c1	10%	48%[12.7 µM]	4%	-4%	1%	-32%
O=C(O)COc1c(-c2ccco2)oc2ccccc2c1=O	40%	45µM*	0%	-4%	11%	-2%
Cc1ccc(S(=O)(=O)c2nc(-c3ccc(F)cc3)oc2SCC(=O)NCC2CCCO2)cc1 (configuration not stated)	23%	?	-1%	-10%	-15%	5%
C[C@]12CC[C@@H](O)C[C@@H]1CC[C@@H]1[C@@H]2CC[C@]2(C)C=CC[C@@H]12	nt	29%[59 µM]	nt	nt	26%	nt
CCOc1ccc(CNC(=O)c2cccc(NC(=O)C3=C(C)OCCS3)c2)cc1	27%	?	-3%	9%	11%	50µM*
CC(CNc1ccccc1O)C(=O)O (configuration not stated)	50µM*	16µM*	?	3.2µM*	50µM*	50µM*
CCn1c(SCC(=O)NCc2cccs2)nnc1-c1cccs1	12%	-16%[59 µM]	-7%	-12%	7%	-9%
COc1cc2c(=O)n(CCc3ccccc3)c(=O)n(CC(=O)Nc3ccccc3)c2cc1OC	25%	-19%[59 µM]	nt	-17%	nt	?
CC(=O)Oc1ccc(OC(C)=O)c(SCCCCCN2CCOCC2)c1	?	27%[0.501 µM]	-10%	-13%	79µM*	-34%
Cc1ccc(/C=c2\sc3n(c2=O)CN(c2cccc(Br)c2)CN=3)o1	-7%	?	-13%	?	20µM*	?
CCCC(=O)Nc1ccc2nc(SCCOc3ccccc3)sc2c1	47%	6%[59 µM]	nt	-9%	nt	?
O=C(O)c1ccc2nc(-c3ccccc3)c(-c3ccccc3)nc2c1	28%	12%[59 µM]	-14%	-7%	26%	6%
Cn1c(CC(=O)Nc2ccccc2F)nnc1SCC(=O)Nc1ccccc1Br	0%	15%	-6%	-13%	8%	-3%
Cc1ccc(NNC(=O)C(O)(c2cccc(C(F)(F)F)c2)c2cccc(C(F)(F)F)c2)cc1	13%	32µM*	-7%	-24%	15%	-28%
O=C1CN(C(=O)COC(=O)/C=C/c2ccc(S(=O)(=O)N3CCOCC3)cc2)c2ccccc2N1	33%	-38%	-1%	-4%	-1%	-14%
Cc1csc(NC(=O)CSc2ncc(-c3ccccc3)[nH]2)n1	3%	3.2µM*	-13%	-27%	11%	50µM*
O=C(CSc1nnc2n1CCCN2)c1ccc(Cl)cc1	4%	-18%[59 µM]	-11%	-22%	0%	6%
COc1ccc(CN(Cc2cccn2C)C(=O)c2cc3cc(OC)ccc3[nH]2)cc1	-31%	50µM*	-3%	?	5%	?
CC1Cc2cc(S(=O)(=O)NCCc3ccc(Cl)cc3)ccc2N1C(=O)C1CCC1 (configuration not stated)	40%	-11%[59 µM]	nt	-9%	nt	4%
CCCCCSc1nc2c(c(=O)[nH]c(=O)n2C)n1C	21%	2%	-3%	-25%	8%	-4%
Cc1cc(-c2c(C)[nH]n(-c3ccc(Cl)cc3)c2=O)n(-c2ccccc2)n1	3%	-17%[59 µM]	-6%	-27%	21%	-31%
